# In PubChem BioAssay AID624418 (National Center for Advancing Translational Sciences (NCATS), 2012):
# The whole screen tested about 410,000 compounds, of which about 530 (0.13%) were called active. Not shown: some 5% with an inconclusive outcome. Shown is part of a subset that was picked to be rich in actives. Values without a mark were called inactive. The call rests on the fitted dose curve; in most records, active means well fitted inhibition curve with a large enough effect; inconclusive means small, poorly fitted or top-dose-only effect, or another doubt; inactive means no such curve, though single readings can be large or run the other way.
# Test: qHTS of GLP-1 Receptor Inverse Agonists: Cytotox Screen;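 further: loss of luciferase light is scored as toxicity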
# Conditions: HEK293 cAMP-luciferase reporter cells, luminescence, 24 h; series mostly up to 38.3 µM; activity change, negative = inhibition: at the top concentration
# How it was run: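 1536-well qHTS counterscreen of the MLSMR; 200 cells/uL, 12 h pre-incubation, 23 nL cpd, 24 h at 37 deg C 5% CO2, luciferase detection reagent, 12 min RT, luminescence. Inhibition = undesired.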
# On the % scale 0 is the no-effect control and ±100 the full control effect; potency means the concentration at half of the fitted maximal effect.
Structure (SMILES),"activity change, negative = inhibition",Potency
CCc1nc2nc(C)cc(Nc3ccc(F)c(Cl)c3)n2n1,17.1%,–
COc1cc(/C=C/C(=O)N2CCc3ccccc3C2)cc(OC)c1OC,3.72%,–
COc1ccccc1CNc1nc2ccc(Cl)cc2n2cnnc12,-12%,–
O=C(Nc1cccc(Cl)c1)c1csnn1,0.685%,–
CCNC(=O)CC1C(=O)N(c2ccc(F)cc2)C(=O)N1Cc1ccc(C)cc1 (centres undefined),-12.9%,–
O=C(NCc1ccccc1Cl)c1cccn1-c1nnc(N2CCCCC2)s1,-1.65%,–
CC(=O)N1c2ccccc2CC1C(=O)N1CCN(c2ccc(F)cc2)CC1 (centres undefined),-1.77%,–
CC(CNC(=O)c1nnc(Cc2cccc(F)c2)o1)c1ccccc1 (centres undefined),0.552%,–
CCCC(=O)Nc1ccc2oc(-c3ccc(O)c(Br)c3)nc2c1,1.34%,–
COc1ccc(N(CC(=O)NCCc2ccc(Cl)cc2)S(=O)(=O)c2c(C)nn(C)c2C)cc1,-6.46%,–
Cc1ccc(NC(=O)Cn2c(=O)n(-c3ccccc3)c(=O)c3c4c(sc32)CCCC4)cc1,-4.75%,–
CSc1oc(-c2cccs2)nc1S(=O)(=O)c1ccc(Br)cc1,27.9%,–
Cc1ccc(CNC(=O)CCc2c(C)nc3c(c(C)nn3-c3ccccc3)c2C)cc1,12.6%,–
CCOc1ccc(C(=O)Nc2ccc3nc4c(c(Nc5ccccc5OC)c3c2)CCCC4)cc1,-22.1%,–
CC1(C(=O)N/N=C/c2cc3c(cc2Br)OCO3)CC1(Br)Br (centres undefined),5.99%,–
COc1ccccc1NC(=O)c1cc(C2CC2)nc2c1c(C)nn2-c1ccc(C)cc1,-5.07%,–
CCOCCCNC(=O)c1c(NC(=O)Cc2coc3c(C)c(C)ccc23)sc2c1CCC2,23.9%,–
CCN(CCCNC(=O)c1c(C)oc2ncn(CC(C)C)c(=O)c12)Cc1ccccc1,1.92%,–
COc1ccc(NC(=O)CCCc2nnc3n(CCC(C)C)c(=O)c4sccc4n23)c(OC)c1,5.32%,–
COc1cc(C(=O)N2CCN(C(=O)COc3cccc(C)c3)CC2)cc(OC)c1OC,-5.09%,–

Structure (SMILES),"activity change, negative = inhibition",Potency
CCOc1ccc(NC(=O)CSc2c3c(nc4ccccc24)CCCC3)cc1,-14.3%,–
CC(C)Oc1c(Br)cc(Br)cc1/C=N/NC(N)=S,–,2.51 µM (active)
O=C(c1cccs1)c1cn(CCOc2ccc(Cl)cc2)c2ccccc12,0.0889%,–
CCOc1ccc(NC(=O)C2CCN(S(=O)(=O)c3cc(-c4noc(C)n4)ccc3C)CC2)cc1,-6.45%,–
CN(Cc1ccccc1)C(=O)c1cn(C)c2ccc(S(=O)(=O)N(C)C3CCCCC3)cc2c1=O,3.25%,–
COc1ccc(C(F)(F)F)cc1NC(=O)c1sc2nc(-c3cccs3)ccc2c1N,42.7%,–
COc1ccc2c(c1)c(N1CCCC1=O)c(C(=O)Nc1ccccc1C(F)(F)F)n2C,-1.4%,–
CNc1ccc(-c2nc(-c3ccco3)no2)cc1[N+](=O)[O-],2.51%,–
COc1ccc(CCNCc2c(C(=O)O)c(C)n(Cc3cccc(C)c3)c2C)cc1OC,-1.48%,–
COC(=O)CN1C(=O)CSc2ccc(S(=O)(=O)Nc3cc(C)ccc3C)cc21,0.545%,–
CCCNC(=O)c1ccc(Cn2c(SCC(N)=O)nc3ccccc3c2=O)cc1,-2.77%,–
CCOc1ccc(N2CC(c3nc4ccccc4n3CCOc3ccc(OC)cc3)CC2=O)cc1 (centres undefined),-12%,–
CCc1ccc(NC(=O)c2cc(S(=O)(=O)N3CCCC(C)C3)cn2C)cc1 (centres undefined),-16.5%,–
COCCNC(=O)CSc1c(C)cnc2c1c(=O)n(C)c(=O)n2C,5.33%,–
COc1ccccc1Nc1c2c(nc3ccc(NC(=O)/C=C/c4cc(OC)c(OC)c(OC)c4)cc13)CCCC2,–,4.47 µM (active)
COc1ccc(C2NC(=O)N(C)C3=C2C(=O)N(c2ccc(C(=O)O)cc2)C3)cc1 (centres undefined),5.54%,–
CCC1CCCCN1Cc1c(O)ccc2c(=O)c(Oc3ccccc3Cl)c(C(F)(F)F)oc12 (centres undefined),-12.2%,–
CCOc1ccc(-c2nonc2NC(=O)c2oc3ccc(CC)cc3c2C)cc1,-6.03%,–
COc1ccc(NC(=O)C(c2ccccc2)N2Cc3ccccc3C2=O)cc1 (centres undefined),3.88%,–
Cc1cc(C)cc(NC(=O)CCS(=O)(=O)c2cc3c4c(c2)CCN4C(=O)CC3)c1,1.12%,–

Structure (SMILES),"activity change, negative = inhibition",Potency
CCC1CCCCN1S(=O)(=O)c1ccc(NC(=O)c2cc(=O)c3ccccc3o2)cc1 (centres undefined),2.36%,–
COc1c(Cl)cc(Cl)cc1C(=O)Nc1cccc2cccnc12,1.03%,–
COc1ccc(-n2c(SC)nc3sc4c(c3c2=O)CCN(C(C)=O)C4)cc1,1.79%,–
CCOC(=O)c1[nH]c(C)c(CCC(=O)NCc2ccccc2C)c1C,2.99%,–
COC(=O)c1sccc1S(=O)(=O)N(CC(=O)Nc1ccc(C)c(F)c1)c1ccc(C)c(C)c1,11%,–
COc1cccc(Cn2c(SCc3ccc(C(=O)N4CCC(C)CC4)cc3)nc3ccncc32)c1,-1.45%,–
CCOc1ccc(NC(=O)CN(Cc2ccccc2)S(=O)(=O)c2ccc(Cl)cc2)cc1,5.24%,–
Cc1cccc(CSc2nc3ccncc3n2CC(=O)N(C)C2CCCCC2)c1,0.871%,–
COc1cccc(NC(=O)CSc2cc(=O)n(C)c3ccc(Cl)cc23)c1,1.69%,–
O=C(c1ccc2c(c1)N(Cc1ccccc1)C(=O)c1ccccc1S2(=O)=O)N1CCCC1,-15.1%,–
CCCCn1cc(S(=O)(=O)c2ccc(OCC)cc2)c(=O)c2cc(OC)c(OC)cc21,-4.49%,–
CCCN(C(=O)Cn1cc(S(=O)(=O)N2CCN(c3ccccc3F)CC2)c2ccccc2c1=O)c1cccc(C)c1,-2.03%,–
Fc1ccc(-c2ccc(NCCN3CCOCC3)nn2)cc1,–,10 µM (active)
Cc1cc2c(cc1S(=O)(=O)CCC(=O)Nc1ccc(OC(F)(F)F)cc1)OCC(=O)N2,-12.7%,–
COc1cc(/C=C2/SC(=S)N(Cc3ccccc3)C2=O)cc(OC)c1O,–,10 µM (active)
O=C(c1ccc(C(F)(F)F)cc1)N1CCC(c2nc(-c3ccc(S(=O)(=O)N4CCCC4)cc3)no2)CC1,-10.9%,–
CCOC(=O)c1cc(-c2ccc(OC)c(S(=O)(=O)Nc3ccc(OC)cc3OC)c2)on1,2.54%,–
CC(=O)N1CCc2cc(S(=O)(=O)NC(Cc3ccccc3)C(=O)NCc3ccc(C)cc3)ccc21 (centres undefined),-0.157%,–
COc1ccc(-c2noc(CSc3nc(C)cc(=O)[nH]3)n2)cc1OC,4.68%,–
